Assay results: PubChem BioAssay AID1159580 (chemical genetic matrix, 2015)
Where “and” joins values, the source holds several entries; their conditions need not be identical. Equal entries are not always repeated. Screen size: about 5,500 compounds; about 2,000 (36%) were called active. About 18% were inconclusive and are not listed. Cut-off read from the data, not from the text of the source: active = normalized growth mostly below about 0.91 (no sharp cut-off); inconclusive = no clear call, values can overlap the other calls; inactive = mostly above about 0.92. The list shows a part of the results.

Assay: chemical genetic growth profiling, strain panel (AID 1159580);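 note: tested at 20 µM; growth read once vehicle control cultures reached saturation at 30 °C; 1 = growth at the plate median or of vehicle wells; lower values mean less growth of the strain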
Settings: S. cerevisiae deletion strains, growth OD

Measured: normalized growth

OCc1ccccc1O
inactive: locus YAL021C, strain ccr4, active compounds read low 1.02 | locus YAL026C, strain drs2, active compounds read low 1.02 | locus YAL030W, strain snc1, active compounds read low 1 | locus YBL061C, strain skt5, active compounds read low 1.03 | locus YBR009C, strain hhf1, active compounds read low 1.02 | locus YBR021W, strain FUR4, active compounds read low 1.02 | locus YBR023C, strain chs3, active compounds read low 1.02 | locus YBR171W, strain sec66, active compounds read low 1.01 | locus YBR229C, strain ROT2, active compounds read low 1.02 | locus YBR231C, strain swc5, active compounds read low 1.03 | locus YBR279W, strain paf1, active compounds read low 1.03 | locus YCL011C, strain gbp2, active compounds read low 1.03 | locus YCL016C, strain dcc1, active compounds read low 1.02 | locus YCL029C, strain bik1, active compounds read low 0.995 | locus YCL069W, strain vba3, active compounds read low 1 | locus YCR088W, strain abp1, active compounds read low 1.04 | locus YDL005C, strain med2, active compounds read low 1.02 | locus YDL035C, strain GPR1, active compounds read low 1.02 | locus YDL040C, strain nat1, active compounds read low 1.01 | locus YDL074C, strain BRE1, active compounds read low 1.04 | locus YDL101C, strain DUN1, active compounds read low 1.02 | locus YDL134C, strain PPH21, active compounds read low 1.02 | locus YDL185W, strain tfp1, active compounds read low 0.992 | locus YDL192W, strain arf1, active compounds read low 0.991 | locus YDR001C, strain nth1, active compounds read low 1.02 | locus YDR069C, strain doa4, active compounds read low 1.03 | locus YDR101C, strain arx1, active compounds read low 0.987 | locus YDR137W, strain rgp1, active compounds read low 1.02 | locus YDR150W, strain NUM1, active compounds read low 1.02 | locus YDR159W, strain sac3, active compounds read low 1.05 | locus YDR162C, strain NBP2, active compounds read low 1 | locus YDR195W, strain ref2 1.02 | locus YDR297W, strain sur2, active compounds read low 1.02 | locus YDR318W, strain mcm21, active compounds read low 0.992 | locus YDR334W, strain swr1, active compounds read low 1.03 | locus YDR335W, strain msn5, active compounds read low 1.03 | locus YDR388W, active compounds read low 0.991 | locus YDR392W, strain spt3, active compounds read low 1.03 | locus YDR502C, strain sam2, active compounds read low 0.988 | locus YEL003W, strain gim4, active compounds read low 1.02 | locus YEL037C, strain rad23, active compounds read low 1 | locus YEL061C, strain CIN8 (second series), active compounds read low 1.01 | locus YEL061C, strain CIN8, active compounds read low 1.01 | locus YER015W, strain faa2, active compounds read low 0.998 | locus YER016W, strain bim1, active compounds read low 1.03 | locus YER110C, active compounds read low 0.995 | locus YER111C, strain swi4, active compounds read low 0.997 | locus YER155C, strain BEM2 (second series), active compounds read low 1.05 | locus YER155C, strain BEM2, active compounds read low 1.02 | locus YER167W, strain BCK2, active compounds read low 1.01 | locus YFR010W, strain ubp6, active compounds read low 1.02 | locus YGL078C, strain dbp3, active compounds read low 0.978 | locus YGL086W, strain mad1, active compounds read low 1.01 | locus YGL167C, strain pmr1, active compounds read low 1.02 | locus YGL173C, strain kem1, active compounds read low 1.02 | locus YGL227W, strain vid30, active compounds read low 1.03 | locus YGL240W, strain doc1, active compounds read low 1.05 | locus YGL248W, strain PDE1, active compounds read low 1.02 | locus YGL253W, strain hxk2, active compounds read low 1.02 | locus YGR135W, strain pre9, active compounds read low 0.982 | locus YGR252W, strain gcn5, active compounds read low 0.994 | locus YHR013C, strain ard1, active compounds read low 1.06 | locus YHR027C, strain rpn1, active compounds read low 1.02 | locus YHR030C, strain SLT2, active compounds read low 1.01 and 1.09 | locus YHR079C, strain IRE1 (second series), active compounds read low 0.977 | locus YHR079C, strain IRE1, active compounds read low 1.09 | locus YHR094C, strain hxt1, active compounds read low 0.982 | locus YHR129C, strain ARP1, active compounds read low 1.02 | locus YHR142W, strain chs7, active compounds read low 1.03 | locus YHR200W, strain rpn10, active compounds read low 0.995 | locus YIL066C, strain RNR3, active compounds read low 1.02 | locus YIL073C, strain SPO22, active compounds read low 0.949 | locus YIL125W, strain kgd1, active compounds read low 0.993 | locus YIR030C, strain dcg1, active compounds read low 0.989 | locus YJL092W, strain hpr5, active compounds read low 1.02 | locus YJL095W, strain BCK1 (second series), active compounds read low 1.02 | locus YJL095W, strain BCK1, active compounds read low 1.02 and 1.04 | locus YJL115W, strain asf1, active compounds read low 1.03 | locus YJL129C, strain trk1, active compounds read low 1.01 | locus YJL134W, strain LCB3, active compounds read low 1.02 | locus YJL154C, strain vps35, active compounds read low 1.02 | locus YJL164C, strain tpk1, active compounds read low 1.02 | locus YJL166W, strain qcr8, active compounds read low 1.02 | locus YJL168C, strain set2, active compounds read low 0.99 | locus YJL187C, strain SWE1 (second series), active compounds read low 1.02 | locus YJR043C, strain POL32, active compounds read low 1.02 | locus YJR066W, strain TOR1, active compounds read low 1.01 | locus YJR075W, strain HOC1, active compounds read low 1.02 | locus YKL009W, strain mrt4, active compounds read low 0.988
